Screens: PubChem BioAssay, several laboratories
Sampled rows, rich in hits. Any-hit rate of the full collection: about 0.98%.
cardiac RTF act = cardiac RTF calcium sensitivity activators, primary screen, biochemical, IANBD-TnC fluorescence, EC20 calcium | Troponin I, cardiac muscle (Homo sapiens) + Troponin T, cardiac muscle (Homo sapiens) + … | IANBD-labeled TnC RTF fluorescence at EC20 calcium; 0% EC20 calcium, 100% full calcium | activation, % at 7.2 µM | 0.24% of 340,000 active | AID 493008, 2010;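 active means activation above the mean over all tested compounds plus 3 SD, cut at about 30% in these data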;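 further: rise in fluorescence read as greater calcium sensitivity of cardiac thin filaments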
Cardiac RTF inh = cardiac RTF calcium sensitivity inhibitors, primary screen, biochemical, IANBD-TnC fluorescence, EC70 calcium | IANBD-labeled cardiac RTF, Ca2+ fluorescence | inhibition, % at 7.15 µM | 0.12% of 340,000 active | Troponin I, cardiac muscle (Homo sapiens) + Troponin T, cardiac muscle (Homo sapiens) + …;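 active means inhibition above the mean inhibition of all tested compounds plus 3 SD, cut at about 17% in these data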;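 further: assay run at fixed EC70 calcium of 1.6 mM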
Keap1 Nrf2 FP = Keap1-Nrf2 protein-protein interaction inhibitors, primary screen, biochemical, fluorescence polarization, single point | 0.15% of 340,000 active | Kelch-like ECH-associated protein 1 (Homo sapiens), Q14145 | Keap1 Kelch-Nrf2 peptide fluorescence polarization, 1536-well | inhibition, % at 9.4 µM; in the data active means inhibition above about 12%;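 further: human Keap1 Kelch domain with fluorescein labeled Nrf2 9mer peptide probe; 0% = neutral control wells and 100% = peptide positive control; higher means more block of Keap1 binding to Nrf2 peptide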
C-LANA FP = inhibitors of KSHV C-LANA binding to DNA, primary screen, biochemical, fluorescence polarization, FAM-LBS DNA, MBP-C-LANA, single point; inhibition, % at 9 µM; Kaposi's sarcoma herpesvirus LANA C-terminal domain (residues 932-1162) DNA binding; 0.078% of 340,000 active;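 active means highest replicate inhibition at or above 60% at 9 µM, even if other replicates fall short; inactive means all replicates below 60% inhibition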;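 further: 0% = neutral control wells and 100% = 4 µM acridine orange control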
LANA-H2A inh = blockers of LANA interaction with H2A/H2B – biochemical, FP readout, HTS, primary screen; Protein LANA1 (Human herpesvirus 8 type P (isolate GK18)), Q9QR71; cell-free LANA-H2A/H2B peptide, fluorescence polarization; inhibition, % (no concentration beside the values); 0.6% of 320,000 active; in the data active means inhibition mostly above about 10%, no sharp cut-off; inactive means mostly below about 6.7%
* hit, by the source's call; . = no result given; + = active, no number; ! = not confirmed by another sample.

SMILES | cardiac RTF act | Cardiac RTF inh | Keap1 Nrf2 FP | C-LANA FP | LANA-H2A inh
Cc1ccc(C(=O)NN2C(=O)/C(=C/c3cn(C)c4ccccc34)SC2=S)cc1 | 76.5* | -54.8 | -2.0 | 3.3 | .
CN1CCC(N(CCc2ccccc2)C(=O)CCC(=O)O)CC1 | 35.4* | -7.6 | -3.1 | -3.8 | -1.9
O=C(O)C(c1ccccc1)N1C(=O)/C(=C\c2ccc(-c3ccc(Br)cc3)o2)SC1=S (configuration not stated) | 62.6* | -65.2 | -51.7 | 4.6 | .
O=C(CCNC(=O)N1CC(=O)Nc2ccccc21)Nc1cccc(Cl)c1 | -0.3 | -20.9 | -5.0 | 0.2 | 15.0*
Cn1cnnc1SCc1ccc(C(=O)N/N=C(\CCC(=O)O)c2ccc(C(C)(C)C)cc2)cc1 | 3.6 | -5.2 | -4.9 | 0.0 | +
CCN(C(=O)COC(=O)c1cc(Cl)ccc1OC)c1c(N)n(Cc2ccccc2)c(=O)[nH]c1=O | -6.1 | -11.2 | 4.2 | -0.4 | 38.8*
O=C(CCSCc1ccc(Cl)cc1)NCc1cccs1 | -3.2 | 17.8* | -0.3 | 1.1 | 0.4
N#C/C(=C\c1ccc(N2CCOCC2)o1)C(=O)NC1CCCCC1 | 45.0* | -61.9 | -111.8 | -32.5 | -19.7
CCCCCC(=O)Nc1cc(S(=O)(=O)O)cc2cc(S(=O)(=O)O)cc(O)c12 | -49.4 | 67.3* | -0.2 | 113.8* | .
O=C1CN(C(=O)CN2CCCC2)C(c2ccccc2)c2cc(Br)ccc2N1 (configuration not stated) | 0.0 | -13.7 | -9.4 | -0.7 | -2.0
COC(=O)c1cn(CC(=O)Nc2ccc(OC)cc2)c2ccccc12 | -1.7 | 0.5 | -3.7 | -1.8 | 5.8
N#CC1(C#N)C(c2ccccc2)OC23CCCCCC2C1(C#N)C(=N)O3 (configuration not stated) | -1.2 | -19.6 | 0.1 | 3.9 | -1.6
Cc1ccc(CN2C(=O)CCC2C(=O)NCc2cccnc2)cc1 (configuration not stated) | 1.8 | -7.8 | -2.7 | 0.4 | 18.3*
CCOC(=O)c1ccccc1-n1nnnc1C | 124.1* | 6.8 | -2.9 | -0.5 | -0.2
COc1ccc2c(Cl)c(C(=O)N/N=C3\CCCC(=O)C3)sc2c1 | 41.4* | -80.4 | -28.7 | 9.2 | 4.2
Cc1cccc(C)c1NC(=O)COC(=O)c1ccc2c(c1)OCO2 | 14.4 | -24.4 | -3.6 | -0.8 | 1.0
O=C(Nc1ccc(-c2cn3ccsc3n2)cc1)C1CC1 | 7.6 | -6.1 | -1.4 | -1.6 | -3.2
CCOC(=O)NC1(C(F)(F)F)N=C(c2ccccc2)NC1=O (configuration not stated) | 3.4 | -7.3 | -1.9 | -0.1 | 14.5*
Cc1ccccc1C1CC(c2ccc(F)cc2)Nc2nc(N)nn21 (configuration not stated) | -2.6 | -13.6 | -2.1 | -4.0 | 2.5
O=C(COc1ccccc1)Nc1c2c(nn1-c1ccc(F)cc1)CS(=O)(=O)C2 | 6.7 | -10.6 | 3.1 | -0.7 | -1.5
CCOC(=O)COc1ccc(Br)cc1C1NC(=O)NC(C)=C1C(=O)NCc1ccccc1 (configuration not stated) | 1.4 | -1.4 | -1.8 | 0.3 | 66.6*
COc1ccc(Cl)cc1C(=O)OCC(=O)N(CC(C)C)c1c(N)n(Cc2ccccc2)c(=O)[nH]c1=O | 1.9 | -3.4 | -3.2 | -0.8 | 0.9
Cc1cc(NC(=O)CSc2nnc(-c3ccco3)n2Cc2ccccc2)no1 | 7.2 | 7.0 | -2.3 | 0.6 | -4.8
CCn1cc(C(=O)O)c(=O)c2cnc(N3CCN(C(=S)Nc4ccccc4)CC3)nc21 | 0.4 | -8.7 | -2.1 | -1.4 | 3.1
CN(C)C=Nc1nonc1-c1ccccc1 | 4.7 | -7.9 | -3.0 | 0.2 | -0.8
SMILES | cardiac RTF act | Cardiac RTF inh | Keap1 Nrf2 FP | C-LANA FP | LANA-H2A inh
O=C(CCN1C(=O)/C(=C\c2ccco2)SC1=S)Nc1ccc(C(=O)O)c(O)c1 | -8.5 | 5.9 | -2.0 | 83.1* | 2.4
Cc1nn(C2CC(O)C(O)C(CO)O2)c(=O)[nH]c1=O (configuration not stated) | -0.7 | -3.7 | 0.9 | 6.2 | .
CCCn1nc(NC(=O)c2ccncc2)c2cc3ccccc3nc21 | 3.5 | -4.1 | -4.5 | -0.4 | 1.5
COc1ccc(NC(=O)C2OC3OC(C)(C)OC3C3OC(C)(C)OC23)cc1 (configuration not stated) | -6.6 | -3.7 | 3.0 | 0.9 | 27.5*
Cc1cc(S(=O)(=O)Cc2noc(-c3c(C)noc3C)n2)c(C)cc1Cl | 17.9 | -8.4 | -3.5 | -1.8 | 4.4
CC1CCC2(CC1)NC(=S)N(c1ccccc1)N2 (configuration not stated) | 0.8 | -13.2 | -4.9 | 0.9 | 17.5*
O=C(CCCN1C(=O)/C(=C/c2ccco2)SC1=S)Nc1ccccc1C(=O)O | -4.8 | -2.7 | -2.8 | 65.5* | 2.9
COc1ccccc1NC(=O)COC(=O)/C=C/c1ccc2c(c1)OCO2 | -0.1 | 6.7 | -0.8 | -1.4 | 14.2*
Cc1ccc(S[C@@H](CCN2CC[C@H](C(C)(C)C)CCC2=O)c2ccccc2)cc1 | -1.3 | -5.5 | -1.8 | 0.1 | 0.4
O=C1NC(=S)SC1=Cc1cccs1 | 2.9 | 5.6 | -2.9 | -2.3 | .
COc1cc2c(cc1OC)CN(C(=O)CN1C(=O)c3ccc([N+](=O)[O-])cc3C1=O)CC2 | 6.9 | -28.2 | . | . | -0.9
COc1cc(C2C(C#N)=C(N)OC3=C2C(=O)CC(C)(C)C3)c([N+](=O)[O-])cc1OC (configuration not stated) | 13.2 | -13.7 | 3.2 | 8.3 | 3.5
O=C(N[C@@H](Cc1c[nH]c2ccccc12)C(=O)O)c1ccc(Cl)cc1 | 0.0 | -6.0 | 0.2 | -0.7 | 2.3
COc1ccc(CNC(=O)c2ccc(Cl)c(S(=O)(=O)N3CCOCC3)c2)cc1OC | -0.9 | -2.6 | 1.0 | 0.6 | 1.7
COc1cc(C(=O)NNC(=O)CCOc2ccccc2)cc(OC)c1OC | 1.5 | -5.8 | -4.7 | 4.1 | 16.8*
CCCC(=O)Nc1nn(CCC)c2nc3ccccc3cc12 | 2.2 | -2.7 | -4.6 | -0.1 | 15.0*
Nn1c(SCC(=O)Nc2ccc(OC(F)F)cc2)nnc1-c1ccco1 | -1.8 | 3.2 | -4.3 | -2.4 | 0.7
COc1ccccc1CNC(=O)c1cnc2ccccn2c1=O | -1.2 | -2.0 | 5.0 | 1.0 | 1.3
CS(=O)(=O)N(CC(=O)NCCSc1ccccc1)c1ccc2c(c1)OCO2 | 3.9 | -16.8 | -5.6 | 0.0 | 2.2
[O-][n+]1c2ccccc2cc2ccccc21 | -2.0 | 0.5 | -1.3 | 1.8 | 17.8*
COCCNC(=O)/C(C#N)=C/c1ccc(N2CCOCC2)o1 | 61.2* | -54.4 | -132.0 | -37.9 | -31.6
Cc1ccc2nc3c(cc(C(=O)NC4CCCC4)c(=N)n3C3CCCCC3)c(=O)n2c1 | 3.9 | -2.2 | -2.9 | -0.6 | 2.3
